We go through 15 compounds from PubChem BioAssay.

The nature of assay [1]: liver-stage malaria parasite growth inhibition, primary screen, cell-based, HepG2, luciferase luminescence, HepG2 viability (AID 624349; in the data active = parasite load remaining mostly below about 12%, no sharp cut-off; inactive = mostly above about 10%;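 also: 100% = mean of DMSO negative control wells on the same plate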). As to conditions: P. berghei liver stage in HepG2, luciferase luminescence, concentration not given here; parasite load remaining: stronger effect = lower value; viability: measured here: HepG2 viability without parasites.
The nature of assay [2]: Cy5 fluorescence interference with SSB-bound oligo, artefact control for HCV NS3 helicase inhibitor project, biochemical, NIH Clinical Collection, E. coli SSB (AID 743268).
Assay [3] relates to Hepatitis C virus NS3 helicase. The experiment in a line: HCV NS3 helicase inhibitors, primary screen, biochemical, fluorescence polarization, NIH Clinical Collection (AID 743270). The note with it: NS3 helicase binding to Cy5-dT15 DNA, stronger effect = higher value, concentration not given here. (In general: Fluorescence polarisation rises when a labelled molecule tumbles more slowly, as on binding a larger partner.)

In assay [4] the target is Single-stranded DNA-binding protein (Escherichia coli (strain K12)) (UniProt P0AGE0). Put plainly: E. coli SSB displacement from DNA, counter-screen for HCV NS3 helicase inhibitor project, biochemical, fluorescence polarization, NIH Clinical Collection (AID 743271; in the data active = inhibition above about 28%). As to conditions: stronger effect = higher value, concentration not given here. A general note: Counterscreens check selectivity or assay interference.

Assay [5] is described as follows: fluorescence interference in NS3h assay format, artefact control for HCV NS3 helicase inhibitor project, biochemical, NIH Clinical Collection (AID 743272).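 Also: HCV NS3 helicase with a Cy5 labelled single stranded DNA probe.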 As to conditions: fluorescence interference counterscreen, stronger effect = lower value.
The test system of assay [6] is Neuropilin-2 / VEGF-C interaction (human). The experiment in a line: inhibitors of NRP2–VEGF-C binding, biochemical, microplate binding format, z-score (AID 743281). As to conditions: microplate NRP2/VEGF-C binding assay; stronger effect = lower value.
Assay [7] is described as follows: stimulators of nuclear beta-catenin in C2C12, primary screen, imaging, WNT3A-conditioned medium, mouse C2C12, NPC library (AID 1117326; in the data active = nuclear beta-catenin stimulation mostly above about 4.2%, no sharp cut-off; inactive = mostly below about 10%). As to conditions: stronger effect = higher value.

SMILES strings stand for the structures. “And” between values parts separate entries of the source, which are not always exact repeats. Equal entries are not always repeated. The source made the active and inactive calls. Unless noted, no rule for the calls is given here.

Take `NCC1CCC(C(=O)Oc2ccc(CCC(=O)O)cc2)CC1` (configuration not stated): in assay [1], the parasite load remaining is 104% (inactive). Moreover, the viability (as a rule, a read-out of living cells in per cent, often relative to untreated cells) in assay [1] is 78.2%. Moreover, the fluorescence ratio in assay [2] is 1.02 (inactive); in assay [5] it was 0.94 (inactive). The inhibition (as a rule, the change of the read-out against control, counted positive when it falls) in assay [3] is -1.98% (inactive); in assay [4], -3.18% (inactive). Besides, in assay [6], the z-score is -0.934 (inactive). Further, the nuclear beta-catenin stimulation in assay [7] (at 10 µM) is 0.5% (inactive); in assay [7] (stimulation, at 2 µM), 1%.
In the case of `Nc1nc2c(ncn2CCC(CO)CO)c(=O)[nH]1`, the parasite load remaining in assay [1] is 89.5% (inactive) and 22.2% (inactive). The viability in assay [1] is 82.6% and 70.5%. Also, the fluorescence ratio is 1.05 (inactive) in assay [2] and 1.01 (inactive) in assay [5]. Further, the inhibition in assay [3] is 2.77% (inactive); in assay [4], -1.64% (inactive). Also, the outcome in assay [6] was inactive. Also, the nuclear beta-catenin stimulation in assay [7] (at 10 µM) is 0.5% (inactive); in assay [7] (stimulation, at 2 µM), 1.8%.
For `CC(C)[C@H](N)C(=O)OCCOCn1cnc2c(=O)[nH]c(N)nc21`, in assay [1], the parasite load remaining was 172% (inactive) and 103% (inactive) and 32.5% (inactive). Further, the viability in assay [1] is 88% and 76.1% and 74%. Moreover, the values for the fluorescence ratio in assay [2] and in assay [5] were 1.06 (inactive) and 1.03 (inactive), respectively. Moreover, the inhibition was -4.36% (inactive) in assay [3] and -4.72% (inactive) in assay [4]. In addition, the compound was classed as inactive in assay [6]. Also, the nuclear beta-catenin stimulation is 0.1% (inactive) in assay [7] (at 10 µM) and 2.1% in assay [7] (stimulation, at 2 µM).
As to `CCCN1CCCC[C@H]1C(=O)Nc1c(C)cccc1C`, the parasite load remaining in assay [1] was 68.8% (inactive). The viability in assay [1] was found to be 69.6%. Further, the fluorescence ratio in assay [2] was 0.98 (inactive); in assay [5], 0.92 (inactive). In addition, the inhibition in assay [3] is -5.46% (inactive); in assay [4], -2.76% (inactive). For the same compound, in assay [6], the z-score was 0.543 (inactive). Also, the nuclear beta-catenin stimulation in assay [7] (at 10 µM) is 0.3% (inactive); in assay [7] (stimulation, at 2 µM) it was -1.3%.
Turning to `CC1CCN(CCCC(=O)c2ccc(F)cc2)CC1`, the parasite load remaining in assay [1] was 55.3% (inactive). Besides, the viability in assay [1] was 68.6%. Besides, the fluorescence ratio in assay [2] was 1 (inactive); in assay [5] it was 0.99 (inactive). In addition, the inhibition in assay [3] was -3.71% (inactive); in assay [4], 1.97% (inactive). Moreover, the z-score in assay [6] is 1.36 (inactive). The nuclear beta-catenin stimulation in assay [7] (at 10 µM) is 1.8% (inactive); in assay [7] (stimulation, at 2 µM), 0.7%.
`CCCN[C@H]1CCc2nc(N)sc2C1`: the parasite load remaining in assay [1] was 115% (inactive) and 91.5% (inactive) and 28.8% (inactive). In addition, the viability in assay [1] is 75% and 71% and 70.5%. Moreover, the fluorescence ratio in assay [2] was 1.02 (inactive); in assay [5] it was 0.97 (inactive) and 1 (inactive). The inhibition was -0.4% (inactive) in assay [3]; -1.64% (inactive) and 0.67% (inactive) in assay [4]. Moreover, in assay [6], the z-score was -0.903 (inactive) and 0.751 (inactive). For the same compound, the nuclear beta-catenin stimulation in assay [7] (at 10 µM) was 0.9% (inactive); in assay [7] (stimulation, at 2 µM), 0.5%.
With `CC(C)c1nc(CN(C)C(=O)N[C@H](C(=O)N[C@@H](Cc2ccccc2)C[C@H](O)[C@H](Cc2ccccc2)NC(=O)OCc2cncs2)C(C)C)cs1`, in assay [1], the parasite load remaining is 53.8% (inactive). Further, the viability in assay [1] worked out at 79.2%. Moreover, the fluorescence ratio is 1.03 (inactive) in assay [2] and 0.89 (inactive) in assay [5]. In addition, the inhibition in assay [3] is 3.56% (inactive); in assay [4], 9.91% (inactive). The z-score in assay [6] is 0.723 (inactive). Further, the nuclear beta-catenin stimulation was 7.7% (inactive) in assay [7] (at 10 µM) and 5.1% in assay [7] (stimulation, at 2 µM).
Regarding `CN1CCC(=C2c3ccccc3CCc3sccc32)CC1`, in assay [1], the parasite load remaining was 28.2% (inactive) and 50.3% (inactive) and 34.4% (inactive). Also, in assay [1], the viability was 70.7% and 95.5% and 65.5%. Also, the fluorescence ratio was 0.99 (inactive) in assay [2] and 0.94 (inactive) in assay [5]. Further, the inhibition in assay [3] was -1.98% (inactive); in assay [4], -0.87% (inactive). Besides, the z-score in assay [6] is 1.11 (inactive). For the same compound, the nuclear beta-catenin stimulation in assay [7] (at 10 µM) is -0.8% (inactive); in assay [7] (stimulation, at 2 µM), -1.1%.
Turning to `CN(CCOc1ccc(NS(C)(=O)=O)cc1)CCc1ccc(NS(C)(=O)=O)cc1`, in assay [1], the parasite load remaining is 94% (inactive) and 61.2% (inactive); the viability was 70% and 214%. Moreover, the z-score in assay [6] is -1.11 (inactive). Also, in assay [7] (at 10 µM), the nuclear beta-catenin stimulation was -0.7% (inactive). Also, the nuclear beta-catenin stimulation in assay [7] (stimulation, at 2 µM) was determined as 1.6%.
With `COc1cc(C)nc(-n2nc(C)cc2OC)n1`, the parasite load remaining in assay [1] was 32% (inactive) and 118% (inactive) and 64.4% (inactive). For the same compound, the viability in assay [1] is 46.8% and 89.6% and 75.3%. The fluorescence ratio in assay [2] was 0.95 (inactive); in assay [5], 0.88 (inactive). The inhibition in assay [3] was -0.22% (inactive); in assay [4], 5.91% (inactive). Besides, the z-score in assay [6] was -0.659 (inactive). For the same compound, the nuclear beta-catenin stimulation in assay [7] (at 10 µM) is -1.3% (inactive); in assay [7] (stimulation, at 2 µM), -0.3%.
For `Cc1ccsc1C(=CCCN1CCC[C@@H](C(=O)O)C1)c1sccc1C`, in assay [1], the parasite load remaining is 111% (inactive). Further, the viability in assay [1] stood at 71.9%. Also, the figures for the fluorescence ratio in assay [2] and in assay [5] were 0.99 (inactive) and 0.96 (inactive), respectively. Also, the inhibition in assay [3] was -2.77% (inactive); in assay [4] it was 3.75% (inactive). The z-score in assay [6] is 1.77 (inactive). Moreover, the nuclear beta-catenin stimulation in assay [7] (at 10 µM) is 1.8% (inactive); in assay [7] (stimulation, at 2 µM) it was 0.9%.
Consider `CNCCCCOc1ccccc1Cc1ccccc1`, for which, in assay [1], the parasite load remaining is 22.1% (inactive). The viability in assay [1] is 54.6%. Further, the results for the fluorescence ratio in assay [2] and in assay [5] were 1 (inactive) and 0.96 (inactive), respectively. Further, the inhibition in assay [3] was -4.36% (inactive); in assay [4], -0.87% (inactive). Further, the z-score in assay [6] was -0.524 (inactive). Moreover, the nuclear beta-catenin stimulation is 1.7% (inactive) in assay [7] (at 10 µM) and 1.6% in assay [7] (stimulation, at 2 µM).
With `Nc1nc(N)nc(-c2cc(Cl)ccc2Cl)n1`, in assay [1], the parasite load remaining is 141% (inactive) and 22.8% (inactive). Besides, the viability in assay [1] is 129% and 67.5%. The values for the fluorescence ratio in assay [2] and in assay [5] were 1.05 (inactive) and 1.02 (inactive), respectively. Moreover, the results for the inhibition in assay [3] and in assay [4] were -1.19% (inactive) and 2.21% (inactive), respectively. Further, in assay [6], the z-score was 0.00875 (inactive). The nuclear beta-catenin stimulation in assay [7] (at 10 µM) is 0.6% (inactive); in assay [7] (stimulation, at 2 µM), 0.3%.
On to `COCCCC/C(=N\OCCN)c1ccc(C(F)(F)F)cc1`, for which, in assay [1], the parasite load remaining is 94.5% (inactive) and the viability was determined as 63.8%. Further, the result in assay [6] was inactive. Further, the nuclear beta-catenin stimulation in assay [7] (at 10 µM) is 0.8% (inactive). Also, in assay [7] (stimulation, at 2 µM), the nuclear beta-catenin stimulation was 0.4%.
Take `Cc1ccnc2c1NC(=O)c1cccnc1N2C1CC1`: in assay [1], the parasite load remaining is 79.8% (inactive). Further, in assay [1], the viability stood at 69.1%. Further, the fluorescence ratio in assay [2] was 1.05 (inactive); in assay [5], 1 (inactive). Besides, the inhibition in assay [3] is 1.98% (inactive); in assay [4], -5.49% (inactive). For the same compound, in assay [6], the z-score is -1.18 (inactive). Further, the nuclear beta-catenin stimulation in assay [7] (at 10 µM) is 0% (inactive); in assay [7] (stimulation, at 2 µM), 1.8%.
